Assay outcomes (PubChem BioAssay)
Shn3 3UTR inh – inhibitors of Schnurri-3 3'UTR reporter in osteoblasts | 360,000 compounds, 0.52% hits | Clone20 osteoblast Shn3 3'UTR firefly luciferase, 24 h | AID 588674 | inhibition, % at 12.5 µM;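 active = mean inhibition of at least 75% with every replicate also reaching 75%; inconclusive = mean inhibition at least 75% but some replicate below; inactive = mean inhibition below 75%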
TROY signal inh – inhibitors of TROY-dependent NF-kB signaling | inhibition, % at 10 µM | 360,000 compounds, 0.98% hits | Q293 LMP1-TROYcd NF-kB luciferase reporter, 4 h;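 active = compounds whose plate-normalised and pattern-corrected inhibition of the luciferase reporter signal at the single screening dose is 50% or more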
MITF TRPM1 inh – inhibitors of MITF-driven TRPM1 promoter in melanoma cells | SK-MEL-5 TRPM1 promoter luciferase, 24 h | inhibition, % at 12.5 µM | 330,000 compounds, 0.83% hits;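 active = mean inhibition across replicates of 60% or more, whatever share of single replicates reaches that level; inconclusive = some that reach 60%, reason not given; inactive = mean inhibition across replicates below 60%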
LMP1 NFkB inh – inhibitors of Epstein-Barr LMP1-induced NF-kappaB reporter; AID 504558; LMP1-induced NF-kappaB luciferase reporter cells, luminescence; inhibition, % at 12.5 µM; 350,000 compounds, 0.69% hits; in the data active = inhibition above about 41%; inconclusive = no clear call, values can overlap the other calls
TWEAK-Fn14 inh – TWEAK-Fn14 signaling inhibition; AID 1159606; 360,000 compounds, 2% hits; inhibition, % at 10 µM; TWEAK-stimulated Fn14 reporter cells, luciferase luminescence, 8 h; in the data active = inhibition above about 50%
Peg3 promoter – reduces Peg3 promoter-driven luciferase expression in HeLa | HeLa PEG-Prom luciferase reporter, luminescence, overnight | inhibition, % at 20 µM | 360,000 compounds, 1.7% hits | AID 588405;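 active = inhibition of at least 50% at 20 µM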
Large screens that a line does not name were inactive. Hits are enriched below; roughly 4.1% of the tested compounds scored in any of these assays.

COc1cccc(N2CCN(C(=S)Nc3ccccc3)CC2)c1	Peg3 promoter 110
Oc1ccc(C[C@H]2CN([C@@H](Cc3ccccc3)CN3CCCC3CN3C(=S)NC[C@@H]3Cc3ccccc3)C(=S)N2CC2CCCCC2)cc1 (some centres undefined)	none (no result: Shn3 3UTR inh, MITF TRPM1 inh, LMP1 NFkB inh, Peg3 promoter)
N#CC(C#N)=NNc1ccc(S(=O)(=O)N2CCCC2)cc1	TROY signal inh 55, TWEAK-Fn14 inh 51
COc1ccccc1-c1c(C)nn2c(N)c(-c3ccccc3)cnc12	none
O=C(CN1C(=O)CC(c2ccco2)Sc2ccccc21)NCC1CCCO1 (centres undefined)	none
Nc1c(-c2ccccc2)sc2ccc3ccccc3[n+]12	none
C=C1CCC[C@]2(C)C[C@H]3OC(=O)C(CNC(CC)CO)[C@H]3CC12 (some centres undefined)	TWEAK-Fn14 inh 57
CN(C)S(=O)(=O)c1ccc(Nc2nc(C3CC3)nc3c2nnn3Cc2ccccc2Cl)cc1	TWEAK-Fn14 inh 87.4
CSc1ccc(CN2C(=O)C(F)(F)Oc3c(C(C)=O)cccc32)cc1	none (no result: MITF TRPM1 inh, LMP1 NFkB inh)
COCCCn1cc(CN2CC(N3CCN(C)CC3)CS2(=O)=O)nn1 (centres undefined)	none (no result: Shn3 3UTR inh, MITF TRPM1 inh, LMP1 NFkB inh, Peg3 promoter)
Cc1cc(=O)[nH]c(N/N=C/c2ccc(C)o2)n1	LMP1 NFkB inh 48.4
COc1ccccc1NC(=O)Cn1nnc(C(=O)NCCc2ccccc2)c1N	none
Cc1nn(C(=O)c2cccc([N+](=O)[O-])c2)c(C)c1Cl	none
COc1ccc(Nc2ncnc3sccc23)cc1OC	none (no result: LMP1 NFkB inh)
O=C(CN1CCOCC1)OCCCC1CCCCC1	none
CN1CCN(C(=O)CN(c2cccc(Br)c2)S(=O)(=O)c2ccccc2)CC1	none
Cc1ccc(C(=O)Nc2cccc([N+](=O)[O-])c2)cc1S(=O)(=O)Nc1ccc(C(=O)O)cc1	none
COc1ccccc1CCNC(=O)c1cc(-c2ccccn2)nc2ccccc12	Peg3 promoter 51
COc1ccc(-c2nc(NC(=O)C3CC(=O)N(c4ccc5c(c4)OCCO5)C3)sc2C)cc1 (centres undefined)	TWEAK-Fn14 inh 82
COc1ccc2oc(=O)c(-c3csc(Nc4ccc(O)cc4)n3)cc2c1	TWEAK-Fn14 inh 68
CN1CCN(C2=C(NS(=O)(=O)c3ccccc3)C(=O)c3ccccc3C2=O)CC1	MITF TRPM1 inh 78
CN(C)c1cccc(C(=O)N/N=C/c2ccccc2F)c1	TROY signal inh 56, LMP1 NFkB inh 44, TWEAK-Fn14 inh 89
Nc1ccc(Cn2ccc3c4c(N)nc(N)nc4ccc32)cc1	MITF TRPM1 inh 85, Peg3 promoter 102
CC(C)CCn1cnc2c(oc3nc4c(cc32)CCCC4)c1=O	TROY signal inh 55.3, TWEAK-Fn14 inh 76.0
FC(F)(F)C1=Nc2cccc3cccc(c23)N1	Peg3 promoter 111
CCOC(=O)c1c(SCCN2CCCC2)n(-c2ccccc2)c(=S)n(-c2ccccc2)c1=O	Shn3 3UTR inh inconclusive, MITF TRPM1 inh 95.7, Peg3 promoter 100.0
Cc1ccc(OC(=O)CN2C(=O)c3ccccc3C2=O)cc1C	none
COC(=O)c1ccc(NC(=O)c2cccc(N3C(=O)C4C5C=CC(C6CC56)C4C3=O)c2)cc1 (centres undefined)	TROY signal inh 55, TWEAK-Fn14 inh 85
CCOc1ccccc1NC(=O)COC(=O)c1cccc(-c2ccc(OC(C)=O)cc2)c1	TROY signal inh 62, TWEAK-Fn14 inh 64
COc1ccc(C(c2c(NC(=O)c3ccco3)sc(C)c2C)N2CCOCC2)cc1OC (centres undefined)	none
O=C1/C(=C/N(C(=O)c2ccco2)c2ccc(Br)cc2)Sc2ccccc21	TROY signal inh 65, TWEAK-Fn14 inh 87
CC(C)C(Cl)=NOC(=O)Nc1ccc(S(N)(=O)=O)cc1	Shn3 3UTR inh 95, TWEAK-Fn14 inh 56, Peg3 promoter 88
CCc1nc2ccc(C(=O)NC3CCN(Cc4ccccc4)CC3)cn2c1N(CC)Cc1cccc(Br)c1	Peg3 promoter 94 (no result: MITF TRPM1 inh, LMP1 NFkB inh)
Cc1ccccc1Nc1nc(N)nc(CSc2nc3ccccc3c(=O)n2C)n1	TWEAK-Fn14 inh 66
O=C(Oc1ccc(NC2=C(Cl)C(=O)c3ccccc3C2=O)cc1)c1ccc([N+](=O)[O-])cc1	MITF TRPM1 inh 82, Peg3 promoter 99
CC(C)Cn1c(N)c(C(=O)CSc2ccc3c(c2)OCCO3)c(=O)n(C)c1=O	Shn3 3UTR inh 86, TWEAK-Fn14 inh 69
CCOC(=O)N1CCN(C(c2ccc(F)cc2)c2sc3nc(C)nn3c2O)CC1 (centres undefined)	none
